Compound activity from PubChem.
The list is not random: actives were taken first. Their share in the collection is about 9.3%.
FLuc counter: inhibits or activates purified firefly luciferase, miR-21 counter-screen. Potency, µM (series often up to 57.5 µM), for inactives: at the highest dose activity change, negative = inhibition, actives largely listed as inhibitors. purified FLuc, Km substrates, luminescence inhibition. P08659. hit rate 6.9% among 360,000;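 note: plate controls were vehicle for no effect and reference inhibitor for full effect; nearly all actives have a fitted effect of over 55% in size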
Target sequence (P08659 whole entry, looked up): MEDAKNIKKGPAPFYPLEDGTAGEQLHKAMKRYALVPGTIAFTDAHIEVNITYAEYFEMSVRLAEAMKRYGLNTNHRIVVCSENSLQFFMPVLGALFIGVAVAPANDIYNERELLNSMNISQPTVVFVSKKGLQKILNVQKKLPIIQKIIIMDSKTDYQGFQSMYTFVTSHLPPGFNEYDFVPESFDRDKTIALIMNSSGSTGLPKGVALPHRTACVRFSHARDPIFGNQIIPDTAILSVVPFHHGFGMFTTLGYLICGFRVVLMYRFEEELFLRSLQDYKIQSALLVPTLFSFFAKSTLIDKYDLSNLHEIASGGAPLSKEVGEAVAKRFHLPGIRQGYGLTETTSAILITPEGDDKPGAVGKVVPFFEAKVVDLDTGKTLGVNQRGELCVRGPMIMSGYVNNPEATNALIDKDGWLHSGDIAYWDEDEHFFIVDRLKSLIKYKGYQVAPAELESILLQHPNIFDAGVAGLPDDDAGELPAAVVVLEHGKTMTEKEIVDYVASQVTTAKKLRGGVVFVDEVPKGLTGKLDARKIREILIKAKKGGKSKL
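Purified P. pyralis luciferase, 10 nM final, with Km-level 10 uM D-luciferin and 10 uM ATP in 50 mM Tris acetate pH 7.5, 10 mM Mg acetate, 0.01% Tween-20, 0.05% BSA; 6-point qHTS titration about 60 µM downward; luminescence read.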
Rab9 promoter act: activators of Rab9 promoter | Huh7 Rab9 promoter-luciferase reporter, luminescence, 24 h | Potency, µM (highest dose often 9.22 µM), for inactives: at the highest dose activation, negative = inhibition, usual class: activators | hit rate 2.8% among 320,000 | AID 485297; note: % of control where 0% means no effect; nearly all actives have a fitted effect of over 60% in size
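Quantitative HTS format; Huh7 Rab9-luciferase reporter cells (1500/well) receive compound 2 h post-plating, incubate 24 h at 37 °C, then get luciferase reagent for 10 min before luminescence reading.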
ELG1 repair inh: blocks ELG1-dependent DNA repair in HEK293T cells. HEK293T ELG1-luciferase reporter, luminescence, 16 h; DNA damage induced by 5-fluorouridine. Potency, µM (series often up to 46.1 µM), inactives show at the highest dose activity change, negative = inhibition, usual class: inhibitors. hit rate 2.3% among 330,000. AID 504467; note: % is set by controls: 0 for no effect and ±100 for the full control effect; nearly all actives have a fitted effect of over 55% in size
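Quantitative HTS, concentration-response format. 2,000 cells/well co-treated with 5-fluorouridine and compound, 16 hr in 5% CO2 at 37 °C; ONE-Glo luminescence read after 30 min.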
SMN2 splice up: enhancers of SMN2 splice variant expression | HEK293 SMN2-luciferase splicing reporter, luminescence, 30-36 h | Potency, µM (top dose mostly 46.1 µM), for inactives: top-dose activity change, positive = activation, usual class: activators | AID 1458 | hit rate 2.8% among 210,000; note: % of control where 0% means no effect; nearly all actives have a fitted effect of over 55% in size
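qHTS luciferase splicing reporter: luminescence rises when SMN2 exon 7 is included in transfected HEK293 cells. Compound exposure lasted 30-36 h at 37C, with 4.5 mM final sodium butyrate as control, followed by a ONE-Glo read.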
NPC1 prom act: activates the NPC1 promoter; Huh7 NPC1 promoter luciferase reporter, 24 h; Potency, µM (series often up to 9.22 µM), for the others: top-dose activation, hits mostly activators; hit rate 2.4% among 320,000; AID 485313; note: % of control where 0% means no effect; nearly all actives have a fitted effect of over 60% in size
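Huh7 cells stably carrying NPC1 promoter–luciferase, plated in Opti-MEM with 10% FBS for 2 h, were exposed to compound in DMSO for 24 h at 37 °C; luciferase reagent was added for 10 min and luminescence read.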
ELG1 genotoxic: inducers of genotoxicity in HEK293T ELG1-luciferase cells; hit rate 1.3% among 330,000; AID 504466; Potency, µM (top dose mostly 46 µM), inactives show at the highest dose activity change, positive = activation, hits mostly activators; HEK293T ELG1-luciferase reporter, luminescence, 16 h; note: % of control where 0% means no effect; nearly all actives have a fitted effect of over 60% in size
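Luminescence read-out: rising ELG1-luciferase signal, reflecting elevated ELG1 protein under genetic stress, flags genotoxic compounds. Cells were treated for 16 hr at 37 °C before ONE-Glo detection.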
* = called active by the depositor; u = inconclusive; x = not tested or not shown. Calls come from the whole dose curve; as a rule, active = well fitted curve in the direction sought with a large enough effect; inconclusive = small, poorly fitted or top-dose-only effect, or another doubt; inactive = no such curve, though single readings can be large; an effect the other way counts as inactive or inconclusive. Potency is the fitted concentration of half-maximal effect.

SMILES | FLuc counter | Rab9 promoter act | ELG1 repair inh | SMN2 splice up | NPC1 prom act | ELG1 genotoxic
Cc1ccc(S(N)(=O)=O)cc1NC(=O)/C=C/c1ccc2c(c1)OCO2 | 24µM* | 3% | 0% | -5% | -1% | 1%
COc1ccccc1/C=C(/CC(=O)NCc1ccc(F)cc1)c1nc2ccccc2s1 | -11% | -2% | u | -23% | 1% | -4%
O=C(O)c1ccccc1Nc1ccccc1C(=O)O | 0% | 9% | -2% | -4% | 6% | 4%
O=C(Nc1ccc(-n2ccc(C(F)(F)F)n2)cc1)Nc1cccc(Cl)c1 | 11µM* | 26% | u | x | 19% | -1%
O=[N+]([O-])c1cc(/C=N/O)ccc1N1CCCC1 | -5% | 2% | -21% | 14% | 0% | -10%
CNc1cnn(-c2ccc(C)cc2)c(=O)c1Sc1ccc(C)cc1 | -1% | 1% | -6% | 8% | 0% | 2%
CCOC(=O)C(NC(=O)c1cccnc1)(Nc1cccc(C)n1)C(F)(F)F (configuration not stated) | 8% | -5% | -8% | 12% | -1% | 4%
COCCN1CCN(C(=O)c2cc(COc3cc(C)ccc3C)on2)CC1 | 13µM* | 2.2µM* | u | x | u | u
O=C(CSc1ccc2ccccc2n1)Nc1nsc(-c2ccc(Cl)cc2)n1 | -8% | 17% | -1% | 6% | 7% | 2%
O=C(Nc1nccs1)c1ccc2c(=O)n3c(nc2c1)CCCCC3 | 11µM* | 3.2µM* | u | x | 2.8µM* | 14%
CCOC(=O)N1CCN(C(=O)C(=O)N/N=C/c2ccc(OC)cc2OC)CC1 | 1% | 1% | 5% | x | 1% | 2%
COc1ccccc1-c1nnc(SCC(=O)NC2CCCCC2)n1N | x | x | u | x | x | 2%
Cc1ccc(C(=O)COC(=O)c2cccc(O)c2)s1 | 0.43µM* | 4% | 26% | x | 15% | 2%
O=C(NCC(c1ccco1)N1CCCCC1)c1cc2c(s1)CCCC2 (configuration not stated) | -16% | -5% | -7% | x | 0% | -1%
CC(=O)Nc1ccc(C(=O)OCc2ccc(Cl)c(Cl)c2)cc1 | 3% | -3% | 17% | u | -6% | 4%
CCOC(=O)N1CCN(C(=O)COc2cccc3c2CCN(Cc2ccc(F)cc2)C3=O)CC1 | -3% | -12% | 21µM* | -46% | -7% | -8%
COc1ccc2nc(SCC(=O)c3ccco3)[nH]c2c1 | 5.4µM* | 1.8µM* | u | u | 2.2µM* | u
CC1(C)CC(=O)C/C(=N\NC(=O)C2C3CCCCC32)C1 (configuration not stated) | -3% | -11% | -4% | 13% | 0% | 8%
Cc1ccc(-c2nc3ccccn3c2Nc2ccc3c(c2)OCCO3)o1 | u | x | x | 4% | x | x
COc1ccc(S(=O)(=O)N2CCC(C(=O)N[C@H](C(=O)NCc3ccco3)C(C)C)CC2)cc1 | 1% | -2% | 11% | x | 1% | 1%
CC(=O)n1c2ccccc2c2c1c1ccccc1n2C | -2% | 6% | 1% | 11% | 26% | 1%
Nc1cc(=O)[nH]c(SCC(=O)Nc2nnc(-c3ccccc3)s2)n1 | 24µM* | 14% | u | 20% | 8% | 7%
COc1ccc(-c2oc3ncn4nc(COc5ccccc5C)nc4c3c2-c2ccc(OC)cc2)cc1 | 0% | x | x | 0% | x | x
O=C(COC(=O)c1ccncc1)c1ccc(Cl)c(Cl)c1 | u | -3% | 12% | 1% | -9% | 1%
Nc1nc(Nc2ccccc2Br)nc(C(F)(F)F)n1 | u | 5% | 29% | 4% | 2% | u
O=C(CC1CCCC1)Nc1nc2ccccc2[nH]1 | 9.5µM* | 2.8µM* | u | 13µM* | 3.5µM* | 16µM*
